The values that follow come from PubChem BioAssay (NCI).

Assay [1] can be described thus: NCI Yeast Anticancer Drug Screen. Data for the rad50 strain (AID 155).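 Note: 0% = growth of vehicle-only cultures of the same strain.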 To be noted: S. cerevisiae rad50 strain growth inhibition, hits give high values. The gist of the method: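 Relative growth inhibition (compound vs vehicle) was measured in yeast with a defined repair-gene alteration.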
The nature of assay [2]: NCI Yeast Anticancer Drug Screen. Data for the mec2-1 strain (AID 157). The conditions noted are these: S. cerevisiae mec2-1 strain, hits give high values. In outline:
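Growth inhibition is read against vehicle-treated controls after compound exposure of the mec2-1 yeast strain, which is defective in DNA damage repair or cell cycle control.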

Assay [3] in a line: NCI Yeast Anticancer Drug Screen. Data for the sgs1 mgt1 strain (AID 161).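 Note: 0% = growth of cultures given vehicle only.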 The conditions noted are these: S. cerevisiae sgs1 mgt1 strain, hits give high values. In outline:
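Percent growth inhibition was derived by comparing compound-exposed mutant yeast with vehicle-exposed cultures. The strain carries alterations in DNA damage repair.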

Assay [4] in a line: NCI Yeast Anticancer Drug Screen. Data for the cln2 rad14 strain (AID 165).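 Note: 0% = growth equal to vehicle treated cultures.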 The conditions noted are these: S. cerevisiae cln2 rad14 strain, hits give high values. The gist of the method:
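Growth inhibition, relative to vehicle-treated controls, is the read-out. The test organism is a yeast strain with defined genetic alterations, cln2 rad14.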

Assay [5] in a line: NCI Yeast Anticancer Drug Screen. Data for the bub3 strain (AID 167). The conditions noted are these: S. cerevisiae bub3 mutant strain, hits give high values. In outline: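 Screening used yeast with an engineered genetic alteration affecting cell cycle control. Compound-exposed cultures were compared with vehicle cultures, and reduced growth was taken as inhibition.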
Assay [6] can be described thus: NCI Yeast Anticancer Drug Screen. Data for the mlh1 rad18 strain (AID 175). To be noted: S. cerevisiae mlh1 rad18 strain growth inhibition, hits give high values. In outline:
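Cells of a genetically altered yeast strain, deficient in DNA damage repair, were treated with compound. Their growth was then compared with that of vehicle-treated cultures to give inhibition.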

Where [7] appears, read: at 5.0 µM (retest, dose inferred, filed as 0.5).
Setting [8] is: at 50.0 µM (retest, dose inferred, filed as 5.0).

This is part of a sample that, as a whole, favours compounds with a hit. Of some 79,000 tested, about 15% had one in any assay. Values without a mark were called inactive. Active and inactive are the calls of the source. Cut-off read from the data, not from the text of the source: active = growth inhibition above about 70%; inactive = the rest. Where a SMILES comes first, the peptide text is derived from it. The star is where a group is joined. Trt = c1ccc(C(c2ccccc2)(c2ccccc2)*)cc1; OtBu = CC(C)(C)O*

For the compound `c1ccc2[nH]c(CN(CCN(Cc3nc4ccccc4[nH]3)Cc3nc4ccccc4[nH]3)Cc3nc4ccccc4[nH]3)nc2c1`, the growth inhibition was 97% (active) in assay [1] (setting [7]); 95% (active) in assay [1] (setting [8]); 91.1% (active) in assay [1] (at 50.0 µM); 97% (active) in assay [2] (setting [7]); 97% (active) in assay [2] (setting [8]); 91.5% (active) in assay [2] (at 50.0 µM). The growth inhibition in assay [3] (setting [7]) is 99% (active); in assay [3] (setting [8]), 96% (active); in assay [3] (at 50.0 µM), 91% (active); in assay [4] (setting [7]), 99% (active); in assay [4] (setting [8]) it was 94% (active); in assay [4] (at 50.0 µM), 90.3% (active). The growth inhibition in assay [5] (setting [7]) is 99% (active); in assay [5] (setting [8]), 95% (active); in assay [5] (at 50.0 µM) it was 89% (active); in assay [6] (setting [7]) it was 96% (active); in assay [6] (setting [8]) it was 93% (active); in assay [6] (at 50.0 µM), 89.7% (active).

Regarding `CC(CCN)(CCN)[N+](=O)[O-]`, the growth inhibition in assay [1] (setting [7]) was 16%; in assay [1] (setting [8]), 18%; in assay [1] (at 50.0 µM), 8.3%; in assay [2] (setting [7]), -1%; in assay [2] (setting [8]), -27%; in assay [2] (at 50.0 µM), 15.8%. Also, the growth inhibition in assay [3] (setting [7]) was -4%; in assay [3] (setting [8]) it was 27%; in assay [3] (at 50.0 µM) it was -13.6%; in assay [4] (setting [7]), -25%; in assay [4] (setting [8]) it was -2%; in assay [4] (at 50.0 µM), 46.3%. Besides, the growth inhibition in assay [5] (setting [7]) was -5%; in assay [5] (setting [8]), -1%; in assay [5] (at 50.0 µM) it was 6.9%; in assay [6] (setting [7]), 4%; in assay [6] (setting [8]), 9%; in assay [6] (at 50.0 µM), 15.4%.

In the case of `CCOC(=O)NC(NNc1ccc([N+](=O)[O-])cc1[N+](=O)[O-])(C(F)(F)F)C(F)(F)F`, the growth inhibition in assay [1] (setting [7]) is 1%; in assay [1] (setting [8]) it was 99% (active); in assay [1] (at 50.0 µM), 97.3% (active); in assay [2] (setting [7]) it was -3%; in assay [2] (setting [8]), 99% (active); in assay [2] (at 50.0 µM), 98.2% (active). The growth inhibition is 6% in assay [3] (setting [7]); 99% (active) in assay [3] (setting [8]); 98.4% (active) in assay [3] (at 50.0 µM); 21% in assay [4] (setting [7]); 98% (active) in assay [4] (setting [8]); 98.7% (active) in assay [4] (at 50.0 µM). The growth inhibition in assay [5] (setting [7]) is 19%; in assay [5] (setting [8]), 97% (active); in assay [5] (at 50.0 µM) it was 98% (active); in assay [6] (setting [7]), 4%; in assay [6] (setting [8]) it was 98% (active); in assay [6] (at 50.0 µM), 98.5% (active).

Turning to `CC(=O)N1CC(C)CC2OC3(CCC4C5CCC6CC(O)CCC6(C)C5C(=O)C4C3C)C(C)C21` (stereo not given), the growth inhibition in assay [1] (setting [7]) is 10%; in assay [1] (setting [8]), 98% (active); in assay [1] (at 50.0 µM), 91.6% (active); in assay [2] (setting [7]) it was 1%; in assay [2] (setting [8]), 98% (active); in assay [2] (at 50.0 µM), 93.7% (active). Further, the growth inhibition in assay [3] (setting [7]) was 19%; in assay [3] (setting [8]) it was 97% (active); in assay [3] (at 50.0 µM) it was 92.6% (active); in assay [4] (setting [7]), 26%; in assay [4] (setting [8]), 98% (active); in assay [4] (at 50.0 µM), 92.5% (active). Besides, the growth inhibition in assay [5] (setting [7]) was 14%; in assay [5] (setting [8]), 98% (active); in assay [5] (at 50.0 µM) it was 92.2% (active); in assay [6] (setting [7]) it was -20%; in assay [6] (setting [8]) it was 98% (active); in assay [6] (at 50.0 µM), 91.8% (active).

Consider `CC(C)(C)OC(=O)CNC(=O)C(Cc1ccccc1)NC(=O)C(N)CSC(c1ccccc1)(c1ccccc1)c1ccccc1` (stereo not drawn) (H-Cys(Trt)-Phe-Gly-OtBu; configuration not given here), for which the growth inhibition in assay [1] (setting [7]) is -3%; in assay [1] (setting [8]) it was 16%; in assay [1] (at 50.0 µM), 59.2%; in assay [2] (setting [7]), -5%; in assay [2] (setting [8]), 53%; in assay [2] (at 50.0 µM) it was 82.2% (active). Besides, the growth inhibition is 0% in assay [3] (setting [7]); 41% in assay [3] (setting [8]); 76.5% (active) in assay [3] (at 50.0 µM); -5% in assay [4] (setting [7]); 48% in assay [4] (setting [8]); 41.3% in assay [4] (at 50.0 µM). In addition, the growth inhibition in assay [5] (setting [7]) was 1%; in assay [5] (setting [8]), 34%; in assay [5] (at 50.0 µM), 17.9%; in assay [6] (setting [7]), -3%; in assay [6] (setting [8]), 45%; in assay [6] (at 50.0 µM) it was 73.3% (active).

As for `NC(C(=O)O)C1=CCCCCC1` (stereo not given), the growth inhibition in assay [1] (setting [7]) was 2%; in assay [1] (setting [8]), -6%; in assay [1] (at 50.0 µM), 49.5%; in assay [2] (setting [7]), 20%; in assay [2] (setting [8]) it was 66%; in assay [2] (at 50.0 µM), 13.8%. In addition, the growth inhibition in assay [3] (setting [7]) is 6%; in assay [3] (setting [8]), -1%; in assay [3] (at 50.0 µM), 9.35%; in assay [4] (setting [7]) it was 12%; in assay [4] (setting [8]) it was 54%; in assay [4] (at 50.0 µM), -6.65%. In addition, the growth inhibition in assay [5] (setting [7]) was 63%; in assay [5] (setting [8]), 98% (active); in assay [5] (at 50.0 µM), -5.95%; in assay [6] (setting [7]), -3%; in assay [6] (setting [8]) it was -4%; in assay [6] (at 50.0 µM), 15.4%.

As to `CC1C[C@]2(C)C(=S)Nc3ccccc3[C@@H]2Nc2ccccc21` (stereo not given in full), the growth inhibition in assay [1] (setting [7]) is -1%; in assay [1] (setting [8]), 43%; in assay [1] (at 50.0 µM) it was 21.9%; in assay [2] (setting [7]) it was 8%; in assay [2] (setting [8]), 55%; in assay [2] (at 50.0 µM), 17.9%. The growth inhibition in assay [3] (setting [7]) is 23%; in assay [3] (setting [8]) it was 74% (active); in assay [3] (at 50.0 µM), 48.8%; in assay [4] (setting [7]), 26%; in assay [4] (setting [8]), 60%; in assay [4] (at 50.0 µM), 19.8%. For the same compound, the growth inhibition in assay [5] (setting [7]) is 24%; in assay [5] (setting [8]) it was 82% (active); in assay [5] (at 50.0 µM) it was 42.3%; in assay [6] (setting [7]) it was 6%; in assay [6] (setting [8]), 58%; in assay [6] (at 50.0 µM) it was 63.3%.

Regarding `C/C=C/C=C/C(=O)Nc1ccc([N+](=O)[O-])cc1`, the growth inhibition was 0% in assay [1] (setting [7]); 53% in assay [1] (setting [8]); 39.8% in assay [1] (at 50.0 µM); -5% in assay [2] (setting [7]); 39% in assay [2] (setting [8]); -0.4% in assay [2] (at 50.0 µM). Besides, the growth inhibition is -1% in assay [3] (setting [7]); 74% (active) in assay [3] (setting [8]); 87% (active) in assay [3] (at 50.0 µM); -9% in assay [4] (setting [7]); 16% in assay [4] (setting [8]); 10.7% in assay [4] (at 50.0 µM). Besides, the growth inhibition in assay [5] (setting [7]) is 0%; in assay [5] (setting [8]) it was 63%; in assay [5] (at 50.0 µM) it was 36.4%; in assay [6] (setting [7]), 0%; in assay [6] (setting [8]) it was 32%; in assay [6] (at 50.0 µM) it was 32.4%.

As to `CCCCOc1ccc(NC(=S)Nc2ccc(OCCN(CC)CC)cc2)cc1`, the growth inhibition in assay [1] (setting [7]) was -4%; in assay [1] (setting [8]), 45%; in assay [1] (at 50.0 µM), 63.6%; in assay [2] (setting [7]), 28%; in assay [2] (setting [8]) it was 70% (active); in assay [2] (at 50.0 µM), 39.1%. The growth inhibition in assay [3] (setting [7]) is 21%; in assay [3] (setting [8]), 67%; in assay [3] (at 50.0 µM), 83.8% (active); in assay [4] (setting [7]), 4%; in assay [4] (setting [8]), 35%; in assay [4] (at 50.0 µM) it was 80.8% (active). Moreover, the growth inhibition in assay [5] (setting [7]) is 3%; in assay [5] (setting [8]), 54%; in assay [5] (at 50.0 µM), 71% (active); in assay [6] (setting [7]), 35%; in assay [6] (setting [8]) it was 71% (active); in assay [6] (at 50.0 µM), 79.2% (active).

For the compound `O=c1[nH]ncc(SCc2ccccc2)c1SCc1ccccc1`, the growth inhibition was 8% in assay [1] (setting [7]); 35% in assay [1] (setting [8]); 97.2% (active) in assay [1] (at 50.0 µM); 3% in assay [2] (setting [7]); 53% in assay [2] (setting [8]); 97.9% (active) in assay [2] (at 50.0 µM). Besides, the growth inhibition is 1% in assay [3] (setting [7]); 58% in assay [3] (setting [8]); 98% (active) in assay [3] (at 50.0 µM); 8% in assay [4] (setting [7]); 31% in assay [4] (setting [8]); 96.1% (active) in assay [4] (at 50.0 µM). The growth inhibition in assay [5] (setting [7]) is 14%; in assay [5] (setting [8]), 37%; in assay [5] (at 50.0 µM), 98.4% (active); in assay [6] (setting [7]), 8%; in assay [6] (setting [8]), 57%; in assay [6] (at 50.0 µM) it was 96.5% (active).
